Consider 9 compounds from PubChem BioAssay (NCI).

The panel holds about 83,000 compounds, 20% with a hit somewhere; the sample as a whole holds those more often.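 Values shown are percent growth following 48 h exposure of cells in 96-well plates to a single concentration of compound; below 10 was considered active.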 Unmarked numbers belong to inactive results. The source made the active and inactive calls.

Holding throughout (assay): NCI-60 one-dose screen, 48 h (100 = growth as untreated, 0 = no growth, -100 = all killed)
Holding throughout (conditions): 10 µM unless noted

Assay [1] deals with OVCAR-8 ovarian.
In assay [2] the test system is OVCAR-5 ovarian.
Assay [3] relates to OVCAR-4 ovarian.
In assay [4] the test system is SK-OV-3 ovarian.
Assay [5] deals with IGROV1 ovarian.
The subject of assay [6] is OVCAR-3 ovarian.
Assay [7] relates to HS 578T breast.
Assay [8] has as its system NCI/ADR-RES ovarian.
Assay [9] deals with T-47D breast.
Assay [10] has as its system BT-549 breast.
The subject of assay [11] is MDA-MB-435 melanoma.
Assay [12] relates to SW-620 colon.
Assay [13] has as its system MCF7 breast.
The test system of assay [14] is HCT-116 colon.
In assay [15] the test system is HCC-2998 colon.
Assay [16] relates to KM12 colon.
Assay [17] has as its system RPMI-8226 leukemia.

Regarding `COc1ccc2c3c(c(OCCCN(C)C)nc2c1)-c1ccc(Cl)cc1C3=O`, the growth in [1] is -38.6% (active); in assay [2], -43.3% (active); in [3], -8.75% (active); in assay [4] it was 55.5%; in assay [5] it was 30.8%; in [6], -46.4% (active). Moreover, the growth in [7] was 68.7%; in [8], 7.12% (active); in assay [9], 72.7%; in assay [10], 92.5%; in assay [11], -7.72% (active); in [12], -78.7% (active). Also, the growth was -82.3% (active) in assay [13], -90.9% (active) in assay [14], -95.2% (active) in [15] and -32.2% (active) in assay [16].

On to `N#CCNc1ccccc1N`, for which the growth was 93.1% in [1]; 109% in assay [2]; 97.2% in assay [3]; 84.5% in assay [4]; 89.3% in [5]; 101% in [6]. Besides, the growth is 91.8% in assay [7]; 95.5% in [8]; 59.9% in [9]; 87.2% in assay [10]; 106% in assay [11]; 100% in [12]. The growth is 88.8% in assay [13], 85.3% in [14], 96.9% in assay [15] and 94% in assay [16].

With `c1cncc(CNc2ccccc2-c2nnc(Nc3ccc4c(c3)OCO4)o2)c1`, the growth in assay [1] was 26.1%; in assay [2] it was 25.2%; in assay [3] it was 36.3%; in assay [4], -3.15% (active); in assay [5], 25.2%; in assay [6], -22% (active). Moreover, the growth in assay [7] is 35.4%; in assay [8], 19.4%; in assay [9] it was 43.5%; in [10], 39.2%; in assay [11] it was -28% (active); in assay [12] it was 30.6%. The growth in [13] is 9.29% (active); in assay [14], 8.54% (active); in assay [15], 20.1%; in assay [16], 3.86% (active).

For `COc1ccc2c(c1)/C(=C\c1c[nH]c3ccc(F)cc13)C(=O)N2`, the growth in [1] was 81.9%; in assay [2], 100%; in assay [3] it was 65.1%; in [4], 93.4%; in assay [5], 69.5%; in assay [6], 83.7%. Moreover, the growth in assay [7] is 99.9%; in [8] it was 85.2%; in assay [9] it was 42.8%; in [10], 106%; in [11], 91.5%; in assay [12] it was 107%. Also, the growth is 60.3% in assay [13], 80% in assay [14], 92.7% in assay [15] and 21.1% in assay [16].

Turning to `COc1ccc(/C=C/C(=O)Nc2cccnc2Nc2ccc(F)cc2)cc1`, the growth in assay [1] was 92.7%; in assay [2], 104%; in assay [3], 91.1%; in assay [4], 101%; in assay [5], 117%; in assay [6], 112%. Further, the growth was 103% in assay [7]; 93.1% in assay [8]; 87.7% in assay [9]; 89.3% in assay [10]; 94.4% in assay [11]; 106% in assay [12]. The growth in [13] is 88.3%; in [14], 91.3%; in assay [15], 106%; in [16] it was 107%.

Consider `CN1CCN(Cc2ccc(NC(=O)c3[nH]ncc3Nc3ccnc4ccnn34)cc2)CC1`, for which the growth was 61.8% in assay [1]; 94% in [2]; 62.1% in assay [3]; 29.1% in assay [4]; 58.3% in assay [5]; 53.7% in [6]. Also, the growth in [7] was 63%; in assay [8], 107%; in assay [9], 63.2%; in assay [10], 74.1%; in [11], 56.1%; in assay [12], 70.1%. Moreover, the growth in assay [13] was 35.9%; in [14], 33.7%; in assay [15], 68.7%; in assay [16] it was 32.7%.

For the compound `Cc1cc2c(cc1[N+](=O)[O-])NC(CNC(C)C)CC2` (configuration not stated), the growth is 105% in assay [17]; 88.7% in assay [2]; 99.7% in assay [4]; 96.6% in assay [6]; 124% in assay [7]; 95.1% in assay [8]. For the same compound, the growth was 86.3% in [9]; 102% in [10]; 107% in [11]; 111% in [12]; 105% in [13]; 96.2% in assay [14]. Besides, the growth was 86.6% in assay [15] and 107% in assay [16].

In the case of `C=C(C[C@@](O)(C(=O)Oc1ccccc1)C(=O)C1CCCCC1)c1ccccc1`, the growth in assay [1] was 101%; in [2] it was 103%; in assay [3], 97.8%; in assay [4] it was 105%; in assay [5], 110%; in [6] it was 106%. Further, the growth in assay [7] was 106%; in assay [8], 101%; in assay [9], 96.2%; in assay [10] it was 105%; in [11], 102%; in [12], 107%. Besides, the growth was 100% in assay [13], 92.7% in assay [14], 105% in [15] and 105% in assay [16].

With `Oc1ccc(-c2nn(-c3ccccc3)cc2-c2nc3ccccc3s2)cc1`, the growth in [1] is 93.5%; in [2] it was 108%; in assay [3], 86.2%; in assay [4], 99%; in assay [5] it was 80.9%; in assay [6] it was 85.3%. The growth in assay [7] was 92.4%; in assay [8], 81.1%; in [9], 53%; in assay [10], 103%; in [11] it was 102%; in assay [12], 99.6%. Also, the growth in [13] was 50.4%; in [14] it was 88.8%; in assay [15], 102%; in [16], 82.8%.
